Activity calls are given as the source filed them.
What was measured:
[1] = anti-His antibody binders, primary screen, artefact control for SMM control protein annotation, biochemical, small-molecule microarray, 635 nm fluorescence (AID 1128); settings: anti-His Alexa647 antibody binding, higher = more signal;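 further: score merges feature fluorescence with signal-to-noise for each printed compound spot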
[2] = tested on: Human papillomavirus type 1a E7 protein (residues 1-88); test: HPV1a E7 small-molecule binders, primary screen, biochemical, small-molecule microarray, residues 1-88, 635 nm (AID 1129); settings: small-molecule microarray binding, fluorescence 635 nm; higher = more signal
[3] = target: Focal adhesion kinase 1 (Homo sapiens) (UniProt Q05397); test: small-molecule microarray binders of FAK, primary screen, biochemical, 635/667 nm fluorescence, BSA, DTT (AID 1130); settings: PTK2 binding, 635 nm fluorescence, higher = more signal;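 further: composite of spot emission at 667 nm and signal to noise over triplicate slides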
Chain of Focal adhesion kinase 1 (Homo sapiens) (Q05397 whole entry, looked up): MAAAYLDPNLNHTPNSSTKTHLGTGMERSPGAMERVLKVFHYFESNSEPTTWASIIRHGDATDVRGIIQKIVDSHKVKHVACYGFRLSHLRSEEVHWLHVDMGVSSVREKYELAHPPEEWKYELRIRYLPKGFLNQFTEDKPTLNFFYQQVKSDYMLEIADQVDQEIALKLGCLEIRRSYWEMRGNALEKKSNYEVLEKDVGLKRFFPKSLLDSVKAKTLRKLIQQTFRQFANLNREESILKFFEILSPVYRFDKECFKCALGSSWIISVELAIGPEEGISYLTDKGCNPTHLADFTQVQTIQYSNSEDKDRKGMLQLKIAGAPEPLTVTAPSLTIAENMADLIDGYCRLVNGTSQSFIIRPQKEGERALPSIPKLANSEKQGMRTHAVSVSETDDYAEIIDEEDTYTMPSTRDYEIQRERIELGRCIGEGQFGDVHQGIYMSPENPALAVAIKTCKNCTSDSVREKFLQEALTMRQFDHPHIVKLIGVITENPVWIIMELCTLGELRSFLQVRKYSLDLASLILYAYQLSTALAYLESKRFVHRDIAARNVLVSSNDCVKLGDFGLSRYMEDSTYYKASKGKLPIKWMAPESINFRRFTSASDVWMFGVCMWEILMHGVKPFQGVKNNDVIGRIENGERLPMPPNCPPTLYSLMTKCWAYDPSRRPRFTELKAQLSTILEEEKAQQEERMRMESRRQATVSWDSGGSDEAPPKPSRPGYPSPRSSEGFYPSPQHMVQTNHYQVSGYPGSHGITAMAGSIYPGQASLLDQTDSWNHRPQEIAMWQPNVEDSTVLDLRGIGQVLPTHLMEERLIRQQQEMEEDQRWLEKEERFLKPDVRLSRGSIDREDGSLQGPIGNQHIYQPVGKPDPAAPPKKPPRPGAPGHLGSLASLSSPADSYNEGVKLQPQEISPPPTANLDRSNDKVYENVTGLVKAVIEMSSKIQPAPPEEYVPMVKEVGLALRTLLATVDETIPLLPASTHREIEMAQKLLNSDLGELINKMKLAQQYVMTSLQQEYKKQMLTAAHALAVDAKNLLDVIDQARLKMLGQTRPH

[4] = tested on: Fibrinogen (Alexa647-labelled); test: fibrinogen binders on compound microarrays, profiling panel, artefact control for SMM control-protein annotation, biochemical, small-molecule microarray, 635/667 nm fluorescence (AID 1131); settings: fibrinogen-A647 binding fluorescence, higher = more signal;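 further: z-score merges 667 nm fluorescence with per-spot signal-to-noise over triplicate slides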
[5] = target: Follistatin (Homo sapiens) (UniProt P19883); test: follistatin binders on small-molecule microarrays, primary screen, biochemical, small-molecule microarray, 635/667 nm fluorescence (AID 1132); settings: FST binding, 635 nm fluorescence, higher = more signal
Chain of Follistatin (Homo sapiens) (P19883 whole entry, looked up): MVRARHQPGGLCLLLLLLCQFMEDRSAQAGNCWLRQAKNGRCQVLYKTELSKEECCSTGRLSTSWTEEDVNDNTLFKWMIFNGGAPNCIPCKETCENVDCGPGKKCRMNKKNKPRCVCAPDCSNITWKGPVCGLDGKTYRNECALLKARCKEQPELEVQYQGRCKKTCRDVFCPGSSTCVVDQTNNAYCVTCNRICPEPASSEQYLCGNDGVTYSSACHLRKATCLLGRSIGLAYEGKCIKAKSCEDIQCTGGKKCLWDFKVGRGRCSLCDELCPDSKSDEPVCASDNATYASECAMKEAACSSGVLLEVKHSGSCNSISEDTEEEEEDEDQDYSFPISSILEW

[6] = target: Fibroblast growth factor 2 (Homo sapiens) (UniProt P09038); test: FGF2 binders on small-molecule microarrays, primary screen, biochemical, small-molecule microarray, 635/667 nm fluorescence (AID 1133); settings: small-molecule microarray binding, FGF2, fluorescence 635/667; higher = more signal
Chain of Fibroblast growth factor 2 (Homo sapiens) (P09038 whole entry, looked up): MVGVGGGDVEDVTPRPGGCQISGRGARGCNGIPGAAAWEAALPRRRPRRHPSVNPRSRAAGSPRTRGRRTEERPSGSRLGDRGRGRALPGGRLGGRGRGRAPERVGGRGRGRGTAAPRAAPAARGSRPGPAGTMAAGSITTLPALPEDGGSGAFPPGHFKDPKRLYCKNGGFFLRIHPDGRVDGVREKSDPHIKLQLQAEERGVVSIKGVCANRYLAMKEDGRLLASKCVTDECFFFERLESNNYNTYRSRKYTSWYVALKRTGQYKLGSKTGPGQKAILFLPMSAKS

[7] = mitochondrial membrane potential change in A549 cells, profiling panel, cell-based, JC-1 fluorescence, basal, 24 h, 100 nL (AID 1138); settings: higher = more signal;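 further: A549 lung adenocarcinoma cells under basal conditions with no added stimulus; test concentration not given here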
Lefty1 = Lefty1 binders on small-molecule microarrays, primary screen, biochemical, small-molecule microarray, 635/667 nm fluorescence (AID 1139); settings: small-molecule microarray binding, fluorescence 635/667; higher = more signal
[8] = tested on: wheat germ agglutinin (Triticum aestivum), Alexa647-labelled; test: wheat germ agglutinin binders on compound microarrays, profiling panel, artefact control for SMM control-protein annotation, biochemical, small-molecule microarray, 635/667 nm fluorescence (AID 1140); settings: WGA-A647 binding, 635 nm fluorescence, higher = more signal;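 further: score merges 667 nm feature emission with signal to noise over triplicate slides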
[9] = target: Luciferin 4-monooxygenase (Photinus pyralis) (UniProt P08659); test: firefly luciferase enzyme inhibitors, primary screen, biochemical, luminescence, purified enzyme, 2006 set (AID 1141); settings: SteadyGlo luminescence, 30 min, higher = more signal, called active from +8 up or from −8 down;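 further: cell-free assay with purified firefly luciferase at 100 ng per well in PBS; test concentration not given here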
Chain of Luciferin 4-monooxygenase (Photinus pyralis) (P08659 whole entry, looked up): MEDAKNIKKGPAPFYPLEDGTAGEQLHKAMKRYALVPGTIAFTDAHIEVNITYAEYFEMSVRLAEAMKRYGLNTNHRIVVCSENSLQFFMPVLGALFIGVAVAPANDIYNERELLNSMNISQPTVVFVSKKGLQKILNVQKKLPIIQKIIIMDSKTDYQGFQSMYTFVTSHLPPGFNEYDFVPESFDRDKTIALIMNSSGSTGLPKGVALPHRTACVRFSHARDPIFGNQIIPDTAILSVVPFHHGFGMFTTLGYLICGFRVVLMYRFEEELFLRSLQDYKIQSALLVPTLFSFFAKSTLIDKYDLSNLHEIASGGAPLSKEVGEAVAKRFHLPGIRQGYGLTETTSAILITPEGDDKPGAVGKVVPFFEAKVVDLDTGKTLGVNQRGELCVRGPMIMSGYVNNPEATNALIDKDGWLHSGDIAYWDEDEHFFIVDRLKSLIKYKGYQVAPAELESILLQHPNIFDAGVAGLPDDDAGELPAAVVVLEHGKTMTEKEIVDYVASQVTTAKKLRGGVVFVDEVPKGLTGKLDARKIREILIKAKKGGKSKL

Row | SMILES | composite z-score [1] | composite z-score [2] | composite z-score [3] | composite z-score [4] | composite z-score [5] | composite z-score [6] | z-score [7] | composite z-score (Lefty1) | composite z-score [8] | z-score [9]
1 | O=C(N1CCCCC1)[C@]1(CCS(=O)(=O)c2ccccc2)N=C(c2ccc(OCCCO)cc2)O[C@@H]1c1ccccc1 | 3.05 | 1.22 | 1.29 | 0.949 | 1.18 | 0.619 | -0.913 | 0.211 | 1.31 | -0.149 (inactive)
2 | CC(=O)NCCCC[C@@H]1NC(=O)[C@@H]2C[C@H](C(=O)NCc3ccc(F)cc3)[C@H](c3ccc(O)cc3)N2C1=O | 2.04 | 0.582 | 0.244 | 0.754 | 1.33 | 1.22 | 0.329 | 0.889 | 0.182 | -0.333 (inactive)
3 | CCCNC(=O)[C@@]1(C)c2ccccc2C(=O)N(C(C)C)[C@H]1c1ccc(CO)cc1 | -0.853 | -0.54 | 0.198 | -0.879 | -0.127 | -0.343 | -0.809 | -1.38 | -0.867 | 0.33 (inactive)
4 | CCOC1=C2C(c3ccc(C)cc3)N(S(=O)(=O)c3ccc(C)cc3)CC2n2c(=O)n(-c3ccccc3)c(=O)n2C1 (stereo not given) | 0.229 | 1.16 | 0.206 | 0.933 | 0.876 | 0.747 | 0.374 | 0.53 | 0.755 | 1.09 (inactive)
5 | CC(=O)n1cc(C(O)C2C=CC3C(=O)N(c4ccccc4)C(=O)C3N2Nc2ccc(C#N)cc2)c2ccccc21 (stereo not given) | 1.56 | 1.26 | 0.519 | 0.893 | 0.12 | -0.856 | 0.0139 | -0.233 | 1.38 | -0.985 (inactive)
6 | O=C1O[C@@H](c2ccccc2)[C@@H](c2ccccc2)N2[C@@H](c3ccc(O)cc3)[C@]3(C(=O)Nc4ccccc43)[C@@H](C(=O)NC[C@H](O)c3ccccc3)[C@H]12 | 2.07 | -0.366 | 0.0943 | -0.406 | 1.02 | 0.797 | 0.411 | 0.266 | 0.0576 | 0.807 (inactive)
7 | [N-]=[N+]=NCc1ccccc1[C@H]1OC(c2ccc(OCCCO)cc2)=N[C@@]1(Cc1ccccc1)C(=O)O | 1.97 | 0.762 | 0.551 | 0.472 | 1.31 | 1.42 | -0.0378 | 0.195 | 0.611 | -0.0016 (inactive)
8 | C#C[C@H]1Oc2ccccc2S(=O)(=O)N2CCC[C@@H]12 | -0.233 | -0.704 | -0.434 | -0.597 | 0.963 | 0.0278 | 0.092 | 1.51 | -0.719 | 0.119 (inactive)
9 | COc1ccccc1CN1C(=O)c2ccccc2[C@](Cc2ccccc2I)(C(=O)NCc2ccccc2)[C@@H]1c1ccc(CO)cc1 | -0.0448 | 0.406 | -0.2 | 0.414 | -0.526 | -0.243 | 0.109 | -0.88 | 0.687 | 0.0375 (inactive)
10 | O=C1OCC=C[C@H]2OC34C=CCN(c5ccc6ccccc6c5)C(=O)[C@H]3N(CCO)C(=O)[C@@H]4[C@@H]12 (stereo not given in full) | 0.0061 | -0.785 | -0.415 | -1.22 | -1.05 | -2.06 | 1.51 | -0.455 | -1.18 | -0.646 (inactive)
11 | [N-]=[N+]=Nc1ccccc1C[C@]1(C(=O)N2CCCCC2)N=C(c2ccc(OCCCO)cc2)O[C@H]1c1ccccc1N=[N+]=[N-] | 1.6 | 1.24 | 0.544 | 0.945 | 1.18 | 0.806 | 0.591 | -0.105 | 0.811 | -3.15 (inactive)
12 | [N-]=[N+]=NCc1ccccc1[C@@H]1OC(c2ccc(OCCCO)cc2)=N[C@]1(Cc1ccccc1)C(=O)O | 1.25 | 0.445 | 1.4 | 0.635 | 0.592 | 0.0221 | 1.36 | -0.548 | 0.536 | -1.44 (inactive)
13 | C=C(CCCC)C(=O)CC[C@H](OC(C)=O)c1ccc(CO)o1 | -0.273 | 0.228 | -0.0408 | -0.332 | 1.03 | 0.361 | -0.0332 | 0.861 | -0.276 | -1.77 (inactive)
14 | C=C(C(=O)CC[C@H](OC(=O)c1cccnc1)c1ccccc1OCCO)C(C)C | 0.971 | 0.834 | 0.092 | 0.101 | 1.42 | 1.83 | 0.0404 | 1.44 | 0.0398 | -0.0549 (inactive)
15 | CCCC[C@@H]1C[C@H]1[C@@H](NC(=O)c1ccco1)c1ccccc1 | -0.172 | -1 | -0.107 | -1.82 | -1.64 | -2.17 | 0.542 | -1.06 | -0.0439 | 0.771 (inactive)
16 | CCN(CC)c1ccc(N2CC=CC34O[C@@H]5/C=C\CCC(C)OC(=O)C5[C@H]3C(=O)N(CCCCCCO)[C@@H]4C2=O)cc1 (stereo not given in full) | 0.0517 | -0.089 | -0.182 | -1.59 | -0.371 | -0.361 | 0.905 | -0.652 | 0.524 | -1.59 (inactive)
17 | COCCOC(=O)N1C(=O)[C@@]2(c3ccccc31)[C@H](C(=O)N1CCCCCCC1)[C@H]1C(=O)O[C@H](c3ccccc3)[C@H](c3ccccc3)N1[C@@H]2c1ccccc1OCCO | 2.04 | 1.27 | 1.26 | 0.802 | 1.47 | 0.662 | -0.647 | 1.47 | 1.53 | 0.131 (inactive)

Reference: PubChem BioAssay
